# Rows were chosen to be rich in hits. Some 19% of all compounds tested hit in one or more screens of this group.
# IL1B secr inh: blocks inflammasome-driven IL-1 beta release | THP-1 LPS/ATP IL-1B secretion, AlphaLISA, 16 h; stronger effect = lower value | actives 4.7% (n = 360,000) | activity change, % at 57.5 µM | AID 743279; in the data active means activity change below about -50%; inconclusive means mostly about -30% to -49%; further: on the % scale 0 is the no-effect control and ±100 the full control effect
#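 Secreted IL-1B measured by AlphaLISA bead assay after 16 h compound exposure of THP-1 cells; compounds (final up to 57.5 uM) added 1 h before LPS (250 ng/mL) and ATP (1.25 mM) stimulation; lower signal means less secretion.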
# DT40 TDP1 no CPT: qHTS for Inhibitors of human tyrosyl-DNA phosphodiesterase 1 (TDP1): qHTS in cells in absence of CPT; DT40 Tdp1-/- hTDP1 cells, no CPT, ATP luminescence, 48 h; Potency, µM (top dose mostly 46.2 µM), for inactives: at the top dose activity change, negative = growth inhibition, actives largely listed as inhibitors; actives 15% (n = 420,000); further: potency means the concentration at half of the fitted maximal effect; on the % scale 0 is the no-effect control and ±100 the full control effect; nearly all actives have a fitted effect of over 55% in size
#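 Luminescent ATP content (CellTiter-Glo) served as the growth readout. Knockout chicken DT40 cells expressing human TDP1 were exposed to compounds without camptothecin for a minimum 48 hr at 37 °C.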
# MCF10A rereplic: induces DNA re-replication in MCF 10a normal breast cells; MCF 10A DNA re-replication, Hoechst nuclear intensity, 48 h; Potency, µM (top dose mostly 46.1 µM), for the others: top-dose activity, positive = re-replication, usual class: activators; actives 2.9% (n = 350,000); further: potency means the concentration at half of the fitted maximal effect; % of control where 0% means no effect; nearly all actives have a fitted effect of over 50% in size
# Chronic BCR inh: inhibitors of chronic active B-cell receptor signaling | ABC-DLBCL IkBa-CBG/CBR reporter, luminescence ratio, 4 h | Potency, µM (titrated, usually from 46.1 µM), inactives show at the highest dose activity change, negative = inhibition, actives largely listed as inhibitors | actives 0.05% (n = 340,000) | AID 493014; active means well fitted inhibition curve with a large enough effect in the signal ratio, with a control signal flat, not every such curve was filed as active; inconclusive means small, poorly fitted or top-dose-only effect, or effect the other way, or a change in a side signal; the % refers to the signal ratio;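 further: potency means the concentration at half of the fitted maximal effect; plate controls were basal doxycycline-induced cells for no effect and cells given 10 µM MG132 for full effect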
#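 TMD8 ABC-DLBCL cells carrying doxycycline-inducible green luciferase fused to IkappaBalpha plus unfused red luciferase were exposed to compounds (up to 46 uM) for 4 hrs at 37C. Activity came from the overlap-corrected green/red luminescence ratio.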
# TDP1 cell CPT: growth inhibition of DT40 Tdp1-/-;hTDP1 cells with camptothecin (screen for TDP1 inhibitors). Potency, µM (titrated, usually from 46.2 µM), without a hit: at the highest dose activity change, negative = growth inhibition, most hits filed as inhibitors. chicken DT40 Tdp1-/-;hTDP1 cells + 20 nM CPT, ATP luminescence, 48 h. AID 686979. actives 12% (n = 420,000); further: potency means the concentration at half of the fitted maximal effect; on the % scale 0 is the no-effect control and ±100 the full control effect; nearly all actives have a fitted effect of over 55% in size
#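 Chicken DT40 Tdp1-/- cells stably complemented with human TDP1 were seeded at 400 cells/well in medium containing 20 nM camptothecin, exposed to pin-transferred compounds, and grown at 37 °C for at least 48 hr. Viability was read as ATP luminescence.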
# SW480 rerep: induces DNA re-replication in SW480 colon adenocarcinoma cells; SW480 DNA re-replication, Hoechst DNA content imaging, 48 h; Potency, µM (series often up to 46.1 µM), for inactives: top-dose re-replication activation, hits mostly activators; actives 1.8% (n = 340,000); further: potency means the concentration at half of the fitted maximal effect; % of control where 0% means no effect; nearly all actives have a fitted effect of over 55% in size
#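 Quantitative HTS format with DMSO vehicle controls; 48 hr drug incubation at 37 C, then 40 min Hoechst staining and scanning imager measurement at 405 nm excitation.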
# * hit, by the source's call; i = inactive; ? = inconclusive; . = no result shown; [ ] = dose if it differs, or a comment. Unless noted, the call rests on the fitted dose curve; in most records, active means well fitted curve in the direction sought with a large enough effect; inconclusive means small, poorly fitted or top-dose-only effect, or another doubt; inactive means no such curve, though single readings can be large; an effect the other way counts as inactive or inconclusive.
SMILES,IL1B secr inh,DT40 TDP1 no CPT,MCF10A rereplic,Chronic BCR inh,TDP1 cell CPT,SW480 rerep
CCN(C(=O)CSc1nc(C)nc2sc3c(c12)CCC3)C1CCS(=O)(=O)C1 (configuration not stated),1,21µM*,-14%,?,?,-5%
CCn1c(N2CCN(CC(=O)c3ccc(OC)cc3)CC2)nc2ccccc21,-16,-14%,1%,0%,-6%,11%
O=[N+]([O-])c1ccc(/C=N/Nc2nc(N3CCCCCC3)nc(N3CCCCCC3)n2)o1,?,?,?,?,26µM*,?
Cc1ccc(NC(=O)NCCOCCn2c(=O)oc3ccccc32)c(C)c1,.,5.8µM*,.,.,4.6µM*,.
CC(C)C(=O)N(c1ccc2oc(=O)sc2c1)S(=O)(=O)c1ccccc1,2,?,13%,-3%,?,0%
O=S(=O)(c1ccc(SCCOc2ccc(Br)cc2)nc1)N1CCCC1,-14,16µM*,7%,-2%,?,4%
O=C(NNC(=O)c1cc(-c2cccnc2)nc2ccccc12)Nc1ccc(Cl)cc1,-96*,?,?,?,?,-5%
CC1(C)CC(=O)c2cc(C(=O)Nc3ccc(Br)cc3)c(=O)[nH]c2C1,.,-11%,.,.,-19%,.
CCC1CCCCN1S(=O)(=O)c1cc2c3c(c1)CC(=O)N3CCC2 (configuration not stated),.,-23%,.,9%,-22%,.
COC(=O)[C@H](Cc1ccccc1)NC(=O)Cn1cnc2c(NCc3ccccc3)ncnc21,?,?,?,0%,3%,-9%
CC1(c2nnnn2Cc2ccccc2)CCC(=O)N1c1ccc(N2CCOCC2)cc1 (configuration not stated),-11,-22%,.,.,-14%,.
Cc1ccc(CSCCNC(=O)c2ccc(N(C)S(=O)(=O)c3ccccc3)cc2)cc1,-5,15µM*,5%,10%,?,-1%
CC(=O)N1CCC[C@@]2(CCN(C(c3ccccc3)c3ccccc3)C2)C1,.,-7%,.,.,11%,.
COc1ccc(Cl)cc1NCc1nnc2n1CCCCC2,.,4%,.,.,-1%,.
COC(=O)C1=Cc2cc(OC)cc([N+](=O)[O-])c2OC1N1CCOCC1 (configuration not stated),-1,26µM*,-2%,8%,?,-10%
O=C(COC(=O)c1ccc[nH]c1=O)NCC12CC3CC(CC(C3)C1)C2,20,5%,4%,-4%,-15%,3%
CO/N=C/NC(=O)NOCc1ccc(Cl)cc1Cl,-14,-7%,3%,5%,1%,-5%
Cc1ccc(C)c(-n2cc(-c3ccccc3)nc2SCC(=O)Nc2ccccc2)c1,.,18µM*,.,19%,?,.
Cc1ccc(C)c(C(=O)c2ccccc2NC(=O)c2ccccn2)c1,18,9.2µM*,7.3µM*,-5%,16µM*,?
CCOc1ccc2nc(N3CCN(C(=O)C(C)C)CC3)sc2c1,.,?,.,9%,?,.
CC1CCCCC1NC(=S)Nc1ccc(SC(F)F)cc1 (configuration not stated),-80*,?,?,?,?,-2%
c1ccc2c(c1)oc1c(NCCN3CCOCC3)ncnc12,-5,-13%,-11%,?,-13%,1%
O=C(CCCN1C(=O)C(c2ccccc2)Oc2cccnc21)Nc1ccc(Br)cc1F (configuration not stated),.,21µM*,.,.,18µM*,.
COc1cc(OC)cc(C2=Cc3ccccc3C(CC(C)=O)N2c2ccc(C#CCCO)cc2)c1 (configuration not stated),-19,?,.,.,21µM*,.
Cc1ccc(NNC(=S)Nc2ccc(C(C)C)cc2)c(C)c1,-109*,16µM*,7.3µM*,?,?,6%
SMILES,IL1B secr inh,DT40 TDP1 no CPT,MCF10A rereplic,Chronic BCR inh,TDP1 cell CPT,SW480 rerep
N#CC(C#N)=Cc1cc2ccccc2nc1N1CCOCC1,-10,10µM*,?,-9%,13µM*,12%
COc1ccc(CNC(=O)C(=O)NCCC2CCCCN2S(=O)(=O)c2cccs2)cc1 (configuration not stated),-21,?,8%,8%,?,-1%
O=C(NCc1cccnc1)c1[nH]c(C(F)(F)F)nc1-c1ccccc1,37,10%,.,.,-3%,.
COc1ccc([C@@H]2CC=C(C(=O)O)[C@H](c3ccccc3F)N2S(=O)(=O)c2ccccc2C)cc1,-10,6%,-3%,3%,-5%,-7%
c1ccc(CC2=NCCN2)cc1,-13,-7%,-1%,-4%,2%,-24%
CC(C1CC1)N(Cc1ccccc1)C(=S)Nc1ccccc1 (configuration not stated),3,23µM*,11%,-3%,15µM*,14%
O=C(C[N+]1(CCO)CCOCC1)c1ccc(F)c2ccccc12,.,?,.,.,-117%,.
Cc1ccccc1C(=O)Nc1ccc(C(=O)N/N=C/c2ccncc2)cc1,12,-30%,1%,?,2%,0%
CCCCOCCCNC(=O)C[C@@H]1C[C@@]2(C(=O)OCC)CCCC=C2N(Cc2ccc3c(c2)OCO3)C1=O,0,?,.,.,6.5µM*,.
CN1CCc2c(sc(NC(=O)c3ccc([N+](=O)[O-])o3)c2C(N)=O)C1,-98*,3.7µM*,?,?,1.6µM*,1.5µM*
N#Cc1ccccc1OCC(=O)Nc1cccc(S(=O)(=O)N2CCCCCC2)c1,-9,21µM*,?,?,?,1%
COc1cc2c(cc1NC(=O)C(c1ccccc1)c1ccccc1)CCCC2,5,12µM*,?,16%,?,3%

# Screening data deposited in PubChem BioAssay by National Center for Advancing Translational Sciences (NCATS).
